PubChem BioAssay
Active and inactive are the calls of the source. Unless noted, the rule behind the calls is not given here.

Legend:
[1] = compound effects on lung adenocarcinoma cell viability – A549, calcein-AM fluorescence, 48 h, basal, profiling panel (AID 1162); settings: higher = more signal; note: test concentration not given here
[2] = compound effects on differentiated 3T3-L1 adipocyte viability – cell-based, 3T3-L1 adipocytes, calcein-AM fluorescence, 48 h, basal, profiling panel (AID 1163); settings: 3T3-L1 adipocytes viability, higher = more signal; note: test concentration not given here
[3] = compound effects on hepatocellular carcinoma cell viability – HepG2, calcein-AM fluorescence, 48 h, basal, profiling panel (AID 1164); settings: higher = more signal; note: test concentration not given here
[4] = compound effects on multiple myeloma cell viability – MM1S, calcein-AM fluorescence, 48 h, basal, profiling panel (AID 1165); settings: higher = more signal;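 note: viability of MM1S multiple myeloma cells under basal unstimulated conditions; test concentration not given here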
[5] = calcein-AM signal in unstimulated myeloma cells – cell-based, calcein-AM fluorescence, 48 h, PK04 Diversity Set, profiling panel (AID 1166); settings: RPMI8226 myeloma viability, higher = more signal;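 note: cells grown under basal conditions without added stimulus; test concentration not given here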
[6] = JC-1 mitochondrial signal, unstimulated HepG2 cells – cell-based, JC-1 fluorescence, 24 h, 100 nL compound, profiling panel (AID 1167); settings: HepG2 mitochondrial potential, higher = more signal; note: test concentration not given here
[7] = JC-1 mitochondrial signal, unstimulated adipocytes – cell-based, JC-1 fluorescence, 3T3-L1 adipocytes, 24 h, 100 nL compound, profiling panel (AID 1168); settings: JC-1 mitochondrial fluorescence, higher = more signal, called active from +8 up or from −8 down; note: test concentration not given here
[8] = JC-1 mitochondrial signal, unstimulated myeloma cells – cell-based, JC-1 fluorescence, RPMI8226, 24 h, 100 nL compound, profiling panel (AID 1169); settings: JC-1 mitochondrial potential fluorescence, higher = more signal; note: test concentration not given here
[9] = JC-1 mitochondrial signal, unstimulated MM1S myeloma – cell-based, JC-1 fluorescence, 24 h, 100 nL compound, profiling panel (AID 1170); settings: MM1S mitochondrial potential, higher = more signal; note: test concentration not given here
[10] = resazurin metabolic signal in A549 cells – cell-based, resazurin fluorescence, 24 h, PK04 Diversity Set, profiling panel (AID 1171); settings: A549 viability, higher = more signal, called active from +8 up or from −8 down; note: test concentration not given here
[11] = resazurin metabolic signal in HepG2 cells – cell-based, resazurin fluorescence, 24 h, PK04 Diversity Set, profiling panel (AID 1172); settings: HepG2 viability, higher = more signal; note: test concentration not given here
[12] = budding yeast growth changes without added modifier – OD600, strain BY4716, 24 h, basal condition, primary screen (AID 1173); settings: S. cerevisiae BY4716 growth, OD600, 24 h; higher = more signal, called active from +8 up or from −8 down
[13] = viability profiling in MM1S myeloma cells – cell-based, resazurin fluorescence, basal, 24 h, PK04 Diversity Set, profiling panel (AID 1174); settings: higher = more signal, called active from +8 up or from −8 down; note: test concentration not given here
[14] = biological target: Dihydroorotate dehydrogenase (quinone), mitochondrial (Plasmodium falciparum (isolate 3D7)) (UniProt Q08210); assay: inhibition of P. falciparum DHODH – biochemical, C-terminal His tag, absorbance 600 nm, primary screen (AID 1175); settings: PfDHODH enzyme, DCIP absorbance 600 nm; higher = more signal, called active from +8 up or from −8 down;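 note: recombinant parasite enzyme with a five histidine tag at its C terminus; test concentration not given here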
Sequence of Dihydroorotate dehydrogenase (quinone), mitochondrial (Plasmodium falciparum (isolate 3D7)) (Q08210 whole entry, looked up): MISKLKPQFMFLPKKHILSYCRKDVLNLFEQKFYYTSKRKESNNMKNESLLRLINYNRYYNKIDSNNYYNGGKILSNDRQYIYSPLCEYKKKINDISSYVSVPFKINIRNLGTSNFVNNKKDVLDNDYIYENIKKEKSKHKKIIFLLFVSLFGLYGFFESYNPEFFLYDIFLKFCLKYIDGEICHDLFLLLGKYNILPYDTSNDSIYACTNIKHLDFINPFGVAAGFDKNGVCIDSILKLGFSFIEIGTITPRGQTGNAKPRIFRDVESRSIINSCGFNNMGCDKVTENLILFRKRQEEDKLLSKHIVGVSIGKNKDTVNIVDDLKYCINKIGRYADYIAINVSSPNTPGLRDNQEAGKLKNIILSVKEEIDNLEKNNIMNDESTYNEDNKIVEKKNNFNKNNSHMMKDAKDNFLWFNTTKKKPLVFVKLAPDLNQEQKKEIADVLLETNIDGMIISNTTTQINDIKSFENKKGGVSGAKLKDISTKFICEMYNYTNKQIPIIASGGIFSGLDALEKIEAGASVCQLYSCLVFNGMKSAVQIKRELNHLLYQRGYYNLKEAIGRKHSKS

[15] = inhibition of PAO1 biofilm formation – strain PAO1, LB-PBS medium, absorbance 600 nm, primary screen (AID 1176); note: test concentration not given here; settings: P. aeruginosa PAO1 growth/biofilm, A600, 12 h; higher = more signal
[16] = growth modulation of vineyard yeast isolate – strain RM11-1a, OD600, basal, 24 h, primary screen (AID 1177);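 note: cultures grown under basal conditions with no added stressor; test concentration not given here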; settings: S. cerevisiae RM11-1a growth, OD600, 24 h; higher = more signal, called active from +8 up or from −8 down
[17] = growth of efflux-deficient E. coli DRC39 – strain DRC39, OD650, 24 h, E. coli filamentation inducers, primary screen (AID 1178);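 note: growth measured as culture turbidity by optical density at 650 nm; test concentration not given here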; settings: E. coli DRC39 acrAB, higher = more signal, called active from +8 up or from −8 down
[18] = growth of efflux-deficient E. coli DRC39 – strain DRC39, OD650, 48 h, E. coli filamentation inducers, primary screen (AID 1179);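 note: screen aims at cell division blockers that make cells filament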; settings: E. coli DRC39 delta-acrAB growth, higher = more signal, called active from +8 up or from −8 down
[19] = viability profiling in RPMI8226 myeloma cells – cell-based, resazurin fluorescence, basal, 24 h, PK04 Diversity Set, profiling panel (AID 1180); settings: higher = more signal;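 note: RPMI8826 multiple myeloma cell line at 5000 cells per well; test concentration not given here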
[20] = biological target: E3 ubiquitin-protein ligase XIAP (Homo sapiens) (UniProt P98170); assay: small molecules binding XIAP protein – biophysical, small-molecule microarray, fluorescence 635 nm, primary screen (AID 1181); settings: higher = more signal;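 note: score merges 667 nm emission and signal to noise over triplicate slides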
Sequence of E3 ubiquitin-protein ligase XIAP (Homo sapiens) (P98170 whole entry, looked up): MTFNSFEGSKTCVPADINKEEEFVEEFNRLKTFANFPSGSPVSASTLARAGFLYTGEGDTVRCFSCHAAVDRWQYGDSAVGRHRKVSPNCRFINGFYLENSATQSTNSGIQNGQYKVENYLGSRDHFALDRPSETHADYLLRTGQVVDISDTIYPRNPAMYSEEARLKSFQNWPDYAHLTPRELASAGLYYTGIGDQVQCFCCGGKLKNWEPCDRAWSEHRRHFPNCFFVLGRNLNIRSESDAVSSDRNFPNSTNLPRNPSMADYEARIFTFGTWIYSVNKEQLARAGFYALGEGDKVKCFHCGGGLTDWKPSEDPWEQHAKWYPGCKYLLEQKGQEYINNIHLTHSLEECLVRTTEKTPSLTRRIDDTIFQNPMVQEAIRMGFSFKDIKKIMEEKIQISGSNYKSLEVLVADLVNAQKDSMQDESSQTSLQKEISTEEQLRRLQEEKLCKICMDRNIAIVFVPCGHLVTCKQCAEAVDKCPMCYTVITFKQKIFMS

SMILES | z-score [1] | z-score [2] | z-score [3] | z-score [4] | z-score [5] | z-score [6] | z-score [7] | z-score [8] | z-score [9] | z-score [10] | z-score [11] | z-score [12] | z-score [13] | composite z-score [14] | z-score [15] | z-score [16] | z-score [17] | z-score [18] | z-score [19] | composite z-score [20]
NC(=O)NCC#Cc1ccc2c(c1)[C@]1(C(=O)N2)[C@H](C(=O)O)[C@H]2C(=O)O[C@H](c3ccccc3)[C@H](c3ccccc3)N2[C@@H]1c1ccc(OCCO)cc1 | 0.0179 | 0.359 | -0.519 | 0.231 | 0.12 | -2.3 | -0.483 (inactive) | 0.00293 | 0.12 | 0.721 (inactive) | 0.626 | 0.0086 (inactive) | 0.557 (inactive) | -0.932 (inactive) | 0.545 (inactive) | -0.285 (inactive) | -0.0444 (inactive) | -0.721 (inactive) | 0.547 | 0.361
COCCOC(=O)N1C(=O)[C@@]2(c3cc(C#Cc4ccc(OC)cc4)ccc31)[C@H](C(=O)Nc1nc3ccccc3s1)[C@H]1C(=O)O[C@H](c3ccccc3)[C@H](c3ccccc3)N1[C@@H]2c1ccc(O)cc1 | 0.373 | 1.31 | -0.375 | -1.18 | -1 | -2.78 | 1.1 (inactive) | -0.544 | -0.766 | 0.0344 (inactive) | -0.154 | -0.43 (inactive) | 0.529 (inactive) | 1.17 (inactive) | 0.609 (inactive) | 0.735 (inactive) | 0.275 (inactive) | -0.591 (inactive) | 0.85 | 0.012
COC(=O)c1c2oc(c1C(=O)OC)C(=O)N(C)Cc1cn(nn1)C[C@H](Cc1ccccc1)NC(=O)N[C@H](CO)CC2 | -0.145 | 0.129 | -0.0951 | 0.273 | -0.743 | -0.649 | -0.164 (inactive) | 0.256 | -0.31 | -0.213 (inactive) | -0.356 | 0.415 (inactive) | -0.286 (inactive) | 0.31 (inactive) | 0.0914 (inactive) | 1.2 (inactive) | -0.499 (inactive) | -0.913 (inactive) | -0.139 | -0.0559
C=CCC(OC(C)=O)[C@@H]1[C@@H](N(Cc2ccc(-c3cccc(C(F)(F)F)c3)o2)C(=O)c2ccc(C)cc2)c2cc(OCCCO)ccc2N1C(=O)c1ccc2ccccc2c1 (stereo not given in full) | -0.403 | 0.821 | 0.236 | 0.47 | 0.966 | 3.41 | 0.586 (inactive) | 0.102 | -0.555 | 0.462 (inactive) | 0.472 | 0.656 (inactive) | 0.845 (inactive) | -0.689 (inactive) | -0.124 (inactive) | 0.544 (inactive) | -0.0973 (inactive) | 0.759 (inactive) | 1.37 | -0.0878
CC(C)(C)OC(=O)CC[C@]1(C(=O)NCC(O)CO)N=C(c2ccc(OCCCO)cc2)O[C@H]1c1ccccc1 (stereo not given in full) | 0.156 | 0.833 | 0.135 | 0.709 | 0.0887 | 0.52 | -0.24 (inactive) | -0.963 | 0.437 | 0.489 (inactive) | 0.309 | -1.84 (inactive) | 1.04 (inactive) | -1.89 (inactive) | 0.882 (inactive) | -0.87 (inactive) | 1.41 (inactive) | 0.419 (inactive) | 0.949 | -0.0203
CCCCCCc1nc(-c2cc(C)c(OC)c(C)c2)c(C)c2c1[Si](C(C)C)(C(C)C)OC2 | -0.499 | 1.66 | -0.289 | -2.84 | -1.44 | 0.797 | 0.354 (inactive) | -0.18 | -1.6 | 0.197 (inactive) | -0.52 | -0.214 (inactive) | 0.899 (inactive) | -2.86 (inactive) | 0.374 (inactive) | -0.199 (inactive) | 0.326 (inactive) | -0.461 (inactive) | 0.736 | -0.0994
C=C(COC)C(=O)CC[C@@H](OC(=O)c1cccnc1)c1ccc(OCCO)cc1 | -0.1 | -0.486 | -0.419 | -2.55 | -1.29 | -1.89 | 0.42 (inactive) | 0.829 | -0.374 | -0.284 (inactive) | 0.379 | -16 (active) | 0.556 (inactive) | -3.49 (inactive) | 0.178 (inactive) | -0.499 (inactive) | 0.864 (inactive) | 0.441 (inactive) | 0.221 | -0.184
O=C1O[C@H](c2ccccc2)[C@H](c2ccccc2)N2[C@H]1[C@@H](C(=O)N1CCN(c3ncccn3)CC1)[C@]1(C(=O)Nc3ccc(C#CC4(O)CCCCCC4)cc31)[C@H]2c1ccc(OCCO)cc1 | 0.282 | 1.11 | 0.473 | -0.699 | 0.148 | -1.73 | -0.309 (inactive) | -0.618 | -0.87 | 0.746 (inactive) | 0.204 | 1.82 (inactive) | -0.484 (inactive) | -0.884 (inactive) | 3.52 (inactive) | 3.34 (inactive) | -0.427 (inactive) | -0.0689 (inactive) | 0.478 | 0.258
